The record followed here is PubChem BioAssay (Tox21).

Assay [1] addresses Thyrotropin receptor (Homo sapiens) (UniProt P16473). Description: qHTS assay to identify small molecule antagonists of the thyroid stimulating hormone receptor (TSHR) signaling pathway (AID 1259385; calls by dose curve; note: nearly all actives have a fitted effect of over 20% in size). The gist of the method: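 TSHR-HEK293 cells were plated and held 18 h at 37C/5% CO2, then given compound plus Ro20-1724 and stimulated with TSH at 1.5 ng/mL final. After 30 min at room temperature, cAMP was detected with cAMP-d2/anti-cAMP-cryptate (1 h) by fluorescence.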

The nature of assay [2]: qHTS assay to identify small molecule agonists of the estrogen receptor alpha (ER-alpha) signaling pathway in the presence of an antagonist - cell viability counter screen (AID 1259386).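 Note: series mostly up to about 92 µM; cells exposed to compounds for 22 h at 37 °C before the viability read; nearly all actives have a fitted effect of over 30% in size.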 The gist of the method:
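ICI-182,780 at 10.0nM final accompanies the compound titration (15 concentrations, 22hr, 37C) on VM7Luc4E2 cells. The CellTiter-Fluor fluorescence readout runs in the same wells as the luciferase assay.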
(In general: Quantitative high-throughput screening tests each substance at several concentrations.)

Assay [3] can be described thus: qHTS assay to identify small molecule antagonists of the progesterone receptor (PR) signaling pathway - cell viability counter screen (AID 1346798). Note: nearly all actives have a fitted effect of over 50% in size. Note: potency is the fitted concentration of half-maximal effect. An outline of the steps:
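Cytotoxicity read as CellTiter-Glo luminescence (30 min, room temperature) in the same wells as the beta-lactamase readout. HEK293T PR-UAS-bla cells in charcoal-stripped 2% FBS received compound and R5020, then 16 h at 37C, 5% CO2.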

Assay [4] can be described thus: qHTS assay to identify small molecule agonists of the progesterone receptor (PR) signaling pathway - cell viability counter screen (AID 1346799; calls by dose curve; note: nearly all actives have a fitted effect of over 45% in size; note: potency is the fitted concentration of half-maximal effect). An outline of the steps: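 Cytotoxicity measured by CellTiter-Glo luminescence (30 min, RT) in the same wells as the PR beta-lactamase agonist read. Those HEK293T cells had 16 h compound treatment at 37 C in 2% charcoal-stripped FBS medium.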

Assay [5] can be described thus: qHTS assay to identify small molecule antagonists of the TGF-beta/Smad signaling pathway - cell viability counter screen (AID 1346824). Note: nearly all actives have a fitted effect of over 50% in size. An outline of the steps:
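SBE-bla HEK 293T cells were plated overnight at 37 C, then given compounds in DMSO plus TGF-beta1 (added as 0.25 ng/mL solution) for 5 hr. After the bla read, CellTiter-Glo was added to the same wells and luminescence read after 30 min at room temperature.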

Assay [6] can be described thus: qHTS assay to identify small molecule agonists of the TGF-beta/Smad signaling pathway - cell viability counter screen (AID 1346829). Note: top concentration of the series differs between compounds; nearly all actives have a fitted effect of over 45% in size. The gist of the method:
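Here the cytotoxicity of library compounds is measured in SBE-bla HEK 293T cells treated for 5 hr, using CellTiter-Glo added to wells already read for the beta-lactamase reporter.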

Assay [7] is described as follows: qHTS assay to identify small molecule agonists of the TGF-beta/Smad signaling pathway (AID 1346859; active = well fitted activation curve with a large enough effect in the signal ratio in the repeat runs, not every such curve was filed as active; the % refers to the signal ratio; note: series mostly up to about 77 µM). An outline of the steps:
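Fluorescence (ex 405 nm; em 460 and 530 nm) was read 2 h after LiveBLAzer FRET substrate at RT. The preceding compound treatment of overnight-plated SBE-bla HEK293T cells lasted 5 h at 37 C.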

A short description of assay [8]: Caspase-3/7 induction in HepG2 cells by small molecules, qHTS assay (AID 1346978). Note: nearly all actives have a fitted effect of over 15% in size. Note: potency is the fitted concentration of half-maximal effect. An outline of the steps: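 Wild-type HepG2 cells (2,000/well) were settled 5 h at 37 C, 5% CO2, then exposed to compounds in DMSO for 17 h. Caspase-3/7 activity was read by luminescence 30 min after adding Caspase-Glo 3/7 reagent at room temperature.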
Assay [9] in a line: Caspase-3/7 induction in CHO-K1 cells by small molecules, qHTS cell viability counter screen (AID 1346979). Note: nearly all actives have a fitted effect of over 35% in size. Note: potency is the fitted concentration of half-maximal effect. The gist of the method: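 Cytotoxicity counter screen: CellTiter-Fluor added to compound-treated wild-type CHO-K1 cells at 16 h (37C, 5% CO2), fluorescence measured 1 h later; same wells as caspase-3/7 measurement.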
Assay [10] can be described thus: Caspase-3/7 induction in CHO-K1 cells by small molecules, qHTS assay (AID 1346980). Note: nearly all actives have a fitted effect of over 15% in size. Note: potency is the fitted concentration of half-maximal effect. An outline of the steps: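 Wild-type cells were seeded at 1,500 per well and settled 5 hr at 37 C, 5% CO2, then exposed to DMSO-dissolved compounds for 17 hr. Caspase-Glo 3/7 reagent was added, and luminescence was read after 30min at room temperature.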
A short description of assay [11]: Caspase-3/7 induction in HepG2 cells by small molecules, qHTS cell viability counter screen (AID 1346981). Note: nearly all actives have a fitted effect of over 30% in size. Note: potency is the fitted concentration of half-maximal effect. An outline of the steps: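 Multiplexed with the caspase-3/7 assay: HepG2 cells, 16 hr compound treatment, CellTiter-Fluor viability detection by fluorescence.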
Assay [12] deals with Nuclear receptor subfamily 1 group I member 2 (Homo sapiens) (UniProt O75469). Description: Human pregnane X receptor (PXR) small molecule agonists, qHTS assay (AID 1346982). Note: nearly all actives have a fitted effect of over 35% in size. Note: potency is the fitted concentration of half-maximal effect. The gist of the method: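 We seeded PXR-Luc HepG2 cells in assay medium containing 5% charcoal-stripped FBS, added compounds 5 hr later, incubated 24 hr, and read luminescence with ONE-Glo reagent.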
Chain of Nuclear receptor subfamily 1 group I member 2 (Homo sapiens) (O75469 whole entry, looked up): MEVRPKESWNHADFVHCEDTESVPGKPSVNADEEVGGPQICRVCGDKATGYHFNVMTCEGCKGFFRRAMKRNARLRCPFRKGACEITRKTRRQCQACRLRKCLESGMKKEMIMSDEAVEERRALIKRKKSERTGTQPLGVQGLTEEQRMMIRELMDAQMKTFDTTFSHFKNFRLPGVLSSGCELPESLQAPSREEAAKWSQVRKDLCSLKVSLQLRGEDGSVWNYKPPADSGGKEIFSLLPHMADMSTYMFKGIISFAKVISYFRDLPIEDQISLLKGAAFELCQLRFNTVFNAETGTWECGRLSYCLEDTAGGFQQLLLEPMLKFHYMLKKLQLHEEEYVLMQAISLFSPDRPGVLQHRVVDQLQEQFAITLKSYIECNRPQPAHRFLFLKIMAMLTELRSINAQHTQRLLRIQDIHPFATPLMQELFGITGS
For assay [13], the target named is Nuclear receptor subfamily 1 group I member 2 (Rattus norvegicus) (UniProt Q9R1A7). Description: Rat pregnane X receptor (rPXR) activation by small molecules, qHTS assay (AID 1346983). Note: nearly all actives have a fitted effect of over 20% in size. The conditions noted are these: rPXR luciferase reporter cells, One-Glo luminescence, 24 h; max activation: stronger effect = higher value. The gist of the method: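 Cell-based rPXR luciferase reporter assay, 2,000 cells per well, rested 5hr at 37 C before compound addition in DMSO, then 24 hr at 37 C. One-Glo reagent was added and luminescence read after 30 min at room temperature.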
Chain of Nuclear receptor subfamily 1 group I member 2 (Rattus norvegicus) (Q9R1A7 whole entry, looked up): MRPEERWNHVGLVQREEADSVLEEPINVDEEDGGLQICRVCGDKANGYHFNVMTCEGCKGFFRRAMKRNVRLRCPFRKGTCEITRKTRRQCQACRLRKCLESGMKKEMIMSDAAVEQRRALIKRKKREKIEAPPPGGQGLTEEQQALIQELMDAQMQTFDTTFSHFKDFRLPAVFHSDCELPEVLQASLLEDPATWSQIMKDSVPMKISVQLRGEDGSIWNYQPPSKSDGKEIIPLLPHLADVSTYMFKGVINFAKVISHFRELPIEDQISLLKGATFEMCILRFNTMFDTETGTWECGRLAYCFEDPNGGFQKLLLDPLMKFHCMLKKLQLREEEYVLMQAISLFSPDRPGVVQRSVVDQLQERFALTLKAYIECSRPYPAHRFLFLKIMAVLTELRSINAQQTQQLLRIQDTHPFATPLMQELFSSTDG

Assay [14] concerns the target Nuclear receptor subfamily 1 group I member 2 (Homo sapiens) (UniProt O75469). Description: CYP3A4 induction through human pregnane X receptor (PXR) by small molecules, qHTS assay (AID 1346984). Note: nearly all actives have a fitted effect of over 40% in size. The gist of the method:
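qHTS, concentration-response format: HepG2 DPX-2 line, PXR/CYP3A4-luc. Exposure 24 h, 37C. Substrate Luciferin-IPA 3uM final, 3 h. Detection One-Glo, 30 min RT.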

Assay [15] has the same target. Description: Human pregnane X receptor (PXR) activation by small molecules, qHTS assay (AID 1346985). Note: nearly all actives have a fitted effect of over 40% in size. Note: potency is the fitted concentration of half-maximal effect. An outline of the steps: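 DPX-2 cells (HepG2 co-transfected with a PXR response element and a CYP3A4-promoter luciferase construct) were seeded at 2,000 per well, rested 5 hr at 37C, then exposed to DMSO-dissolved compounds for 24 hr. Activation was read as luciferase luminescence.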

Assay [16] addresses Progesterone receptor (Homo sapiens) (UniProt P06401). Description: qHTS assay to identify small molecule antagonists of the progesterone receptor (PR) signaling pathway (AID 1346795; active = well fitted inhibition curve with a large enough effect in the signal ratio in the repeat runs, not every such curve was filed as active; the % refers to the signal ratio; note: potency is the fitted concentration of half-maximal effect). An outline of the steps: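 Antagonist mode with agonist R5020 at 1 nM final and 16 hr incubation at 37C. Reporter was beta-lactamase driven by UAS in HEK293T (PR-UAS-bla), 2% charcoal-stripped serum; signal from LiveBLAzer FRET substrate, 2 hr at room temperature.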

In assay [17] the target is Thyrotropin-releasing hormone receptor (Homo sapiens) (UniProt P34981). Description: qHTS assay to identify small molecule antagonists of the thyrotropin-releasing hormone receptor (TRHR) signaling pathway (AID 1346877; active = well fitted inhibition curve with a large enough effect in the repeat runs, not every such curve was filed as active; note: series mostly up to about 51 µM). The gist of the method:
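Screening used HEK293 cells engineered with TRHR, with a brief 5 min room-temperature compound exposure preceding addition of TRH to 1 nM. The read-out was kinetic calcium-dye fluorescence, concentration-response from 15 doses in triplicate.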

Assay [18] shares this target. Description: qHTS assay to identify small molecule agonists of the thyrotropin-releasing hormone receptor (TRHR) signaling pathway (AID 1346891; calls by dose curve; note: series mostly up to about 58 µM). An outline of the steps: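 Agonist-mode intracellular calcium readout: kinetic fluorescence over 3 min at 1 s intervals after compound addition to TRHR-HEK293 cells (18 h seeded, 2 h dye-loaded at 37 C). Fifteen concentrations, triplicates.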

A short description of assay [19]: Human pregnane X receptor (PXR) small molecule agonists, qHTS cell viability counter screen (AID 1346977). Note: nearly all actives have a fitted effect of over 50% in size. Note: potency is the fitted concentration of half-maximal effect. The gist of the method:
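Same-well viability read: CellTiter-Fluor added after 23 hr compound exposure, fluorescence measured 1 hr later. Cells were PXR-Luc HepG2 seeded at 2,000/well in 5% charcoal-stripped FBS medium, rested 5 hr before dosing at 37 C.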

Assay [20] has as its target Progesterone receptor (Homo sapiens) (UniProt P06401). Description: qHTS assay to identify small molecule agonists of the progesterone receptor (PR) signaling pathway (AID 1346784; calls by dose curve; note: nearly all actives have a fitted effect of over 30% in size). The gist of the method:
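Agonist qHTS: compounds pinned onto 3,000 PR-UAS-bla HEK 293T cells per well in charcoal-stripped serum medium, 16hr at 37C, then beta-lactamase activity measured by LiveBLAzer FRET fluorescence after 2 hours at room temperature.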

Molecules are shown by their SMILES. Values without a mark were called inactive. Records with an inconclusive call do not appear. The source made the active and inactive calls. Unless noted, calls come from the whole dose curve; as a rule, active = well fitted curve in the direction sought with a large enough effect in the repeat runs; inconclusive = weak or mixed curves; inactive = no such curve, though single readings can be large; an effect the other way counts as inactive or inconclusive.
% is set by controls: 0 for no effect and ±100 for the full control effect.

Chain of Progesterone receptor (Homo sapiens) (P06401 whole entry, looked up): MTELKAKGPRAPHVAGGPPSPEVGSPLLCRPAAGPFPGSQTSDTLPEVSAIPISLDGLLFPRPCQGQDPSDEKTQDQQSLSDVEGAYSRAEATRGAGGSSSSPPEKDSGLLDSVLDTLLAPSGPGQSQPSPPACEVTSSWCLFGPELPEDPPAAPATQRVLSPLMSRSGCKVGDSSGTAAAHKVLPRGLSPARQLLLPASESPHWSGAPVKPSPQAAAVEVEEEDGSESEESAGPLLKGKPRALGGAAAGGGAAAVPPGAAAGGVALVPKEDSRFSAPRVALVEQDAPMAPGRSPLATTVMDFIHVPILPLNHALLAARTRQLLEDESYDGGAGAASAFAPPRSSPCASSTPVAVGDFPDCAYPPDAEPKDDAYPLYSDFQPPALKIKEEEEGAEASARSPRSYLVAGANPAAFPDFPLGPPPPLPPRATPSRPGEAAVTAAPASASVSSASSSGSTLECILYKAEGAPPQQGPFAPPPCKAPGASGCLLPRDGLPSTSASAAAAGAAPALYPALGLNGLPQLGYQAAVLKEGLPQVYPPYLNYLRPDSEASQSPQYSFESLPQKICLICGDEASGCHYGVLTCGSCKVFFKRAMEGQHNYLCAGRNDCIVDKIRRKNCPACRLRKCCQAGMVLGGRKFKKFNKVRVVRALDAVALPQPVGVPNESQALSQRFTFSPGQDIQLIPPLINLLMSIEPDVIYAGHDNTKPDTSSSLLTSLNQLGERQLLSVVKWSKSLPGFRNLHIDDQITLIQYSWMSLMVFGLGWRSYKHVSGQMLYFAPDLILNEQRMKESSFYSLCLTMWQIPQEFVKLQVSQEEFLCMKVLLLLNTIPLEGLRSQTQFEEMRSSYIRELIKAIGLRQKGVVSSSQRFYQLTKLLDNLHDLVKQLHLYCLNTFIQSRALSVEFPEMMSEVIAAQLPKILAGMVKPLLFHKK
Chain of Thyrotropin receptor (Homo sapiens) (P16473 whole entry, looked up): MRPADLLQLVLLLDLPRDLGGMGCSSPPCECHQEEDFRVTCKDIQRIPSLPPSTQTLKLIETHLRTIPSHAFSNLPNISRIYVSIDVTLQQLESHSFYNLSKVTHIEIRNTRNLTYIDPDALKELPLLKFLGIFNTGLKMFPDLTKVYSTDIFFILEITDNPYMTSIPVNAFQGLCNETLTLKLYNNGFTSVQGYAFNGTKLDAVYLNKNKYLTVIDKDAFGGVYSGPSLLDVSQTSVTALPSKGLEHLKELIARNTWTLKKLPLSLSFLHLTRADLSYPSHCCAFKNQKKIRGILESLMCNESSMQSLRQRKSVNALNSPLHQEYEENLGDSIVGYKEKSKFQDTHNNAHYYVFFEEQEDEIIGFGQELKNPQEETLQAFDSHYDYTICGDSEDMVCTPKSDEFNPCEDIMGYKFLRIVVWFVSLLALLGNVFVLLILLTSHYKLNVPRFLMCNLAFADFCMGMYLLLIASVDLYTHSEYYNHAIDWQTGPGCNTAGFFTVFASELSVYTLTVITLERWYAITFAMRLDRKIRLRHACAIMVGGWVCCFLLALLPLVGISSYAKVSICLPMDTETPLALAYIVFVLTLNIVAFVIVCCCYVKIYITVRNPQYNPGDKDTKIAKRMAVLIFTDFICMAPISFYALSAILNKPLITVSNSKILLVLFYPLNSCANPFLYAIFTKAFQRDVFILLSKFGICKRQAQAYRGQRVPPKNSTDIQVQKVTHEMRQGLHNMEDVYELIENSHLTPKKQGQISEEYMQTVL
Chain of Thyrotropin-releasing hormone receptor (Homo sapiens) (P34981 whole entry, looked up): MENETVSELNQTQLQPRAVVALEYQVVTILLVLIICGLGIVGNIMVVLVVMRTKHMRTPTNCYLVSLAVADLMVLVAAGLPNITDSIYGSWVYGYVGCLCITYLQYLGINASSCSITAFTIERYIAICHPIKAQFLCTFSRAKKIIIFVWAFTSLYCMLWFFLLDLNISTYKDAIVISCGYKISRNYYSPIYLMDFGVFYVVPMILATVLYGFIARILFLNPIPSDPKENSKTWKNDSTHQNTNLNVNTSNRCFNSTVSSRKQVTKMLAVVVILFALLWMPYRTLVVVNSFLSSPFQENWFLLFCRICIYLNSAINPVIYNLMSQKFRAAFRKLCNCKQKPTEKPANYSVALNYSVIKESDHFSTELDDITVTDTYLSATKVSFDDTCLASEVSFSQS

Turning to `CCCCOc1ccc(OCCCN2CCOCC2)cc1`, the Potency entry in [1], in assay [2], in [3], in assay [4], in assay [5] and in assay [6] was “inactive” in each case. The Potency entry in assay [7], in assay [8], in assay [9], in [10], in assay [11] and in [14] was “inactive” in each case. Also, in [15], the Potency entry is “inactive”. The Potency in assay [12] was 21.1 µM (active). Further, the max activation in assay [13] is -1.82%.
As for `C=C(C)[C@@H]1CCC2=CCC[C@@H](C)[C@]2(C)C1`, the Potency entry in assay [1], in assay [2], in assay [16], in assay [6], in assay [7] and in assay [18] was “inactive” each time. Moreover, the Potency entry in assay [19], in [8], in assay [9], in assay [10] and in assay [11] was “inactive” in each case. The call in assay [17] was inactive. In addition, in assay [12], the Potency was 38.6 µM (active).
Take `Cc1ccc(Cl)c(Nc2ccccc2C(=O)O)c1Cl`: the Potency result in [1], in [2], in assay [20], in assay [5], in assay [18] and in assay [19] was “inactive” throughout. The Potency entry in assay [8], in assay [9], in assay [10], in assay [11], in [12] and in assay [14] was “inactive” throughout. The Potency entry in assay [15] is “inactive”. Also, the outcome in [17] was inactive. In assay [13], the max activation is 0.813%.
In the case of `CC1(CN2CCC(n3c(=O)[nH]c4ccccc43)CC2)OCc2ccccc2-n2cccc21` (centres undefined), the Potency entry in [1], in assay [2], in [5], in assay [6], in [7] and in [8] was “inactive” each time. The Potency entry in [10] and in assay [14] was “inactive” throughout. In addition, the Potency in [19] was 29.8 µM (active); in [9] it was 29.8 µM (active); in assay [12], 29.8 µM (active); in assay [15], 4.47 µM (active).
With `CC(CN(C)C)C(C)(O)Cc1ccc(Cl)cc1` (centres undefined), the Potency result in [1], in assay [2], in assay [16], in assay [3], in assay [6] and in assay [7] was “inactive” in each case. The Potency entry in [18], in [19], in assay [8], in [9], in assay [10] and in assay [11] was “inactive” each time. The Potency entry in assay [12] and in assay [15] was “inactive” throughout. In addition, the compound was classed as inactive in assay [17]. In [13], the max activation is -1.26%.
Regarding `CC(=O)NC1(c2cccc(F)c2)CCN(CC[C@@]2(c3ccc(Cl)c(Cl)c3)CN(c3ccccc3)C(=O)CO2)CC1`, the Potency result in [1], in [2], in [5] and in assay [18] was “inactive” throughout. Further, the Potency was 48.7 µM (active) in assay [16]; 38.7 µM (active) in assay [3]; 21.7 µM (active) in [4]; 34.5 µM (active) in assay [19]; 48.7 µM (active) in [8]; 34.5 µM (active) in [9]. Also, the Potency was 48.7 µM (active) in [10], 48.7 µM (active) in [11] and 19.4 µM (active) in assay [12]. The compound was classed as inactive in [17].
`CCOc1ccccc1O[C@H](c1ccccc1)[C@H]1CNCCO1`: the Potency entry in assay [1], in assay [2], in assay [16], in assay [3], in assay [5] and in assay [7] was “inactive” each time. Also, the Potency entry in assay [8], in assay [9], in assay [10], in assay [11], in assay [12] and in [14] was “inactive” in each case. Moreover, in [13], the max activation is -0.272%. Also, the Potency in assay [15] was 22.4 µM (active).
`C=CC(C)(CCC=C(C)C)OC(=O)CC(C)C` (centres undefined): the Potency entry in assay [1], in assay [2], in [3], in [4], in assay [5] and in [6] was “inactive” throughout. For the same compound, the Potency result in assay [7], in assay [18], in assay [19], in [8], in assay [9] and in [10] was “inactive” in each case. For the same compound, the Potency result in assay [11] and in assay [12] was “inactive” throughout. Besides, the outcome in [17] was inactive.
